Results on 18 molecules are retold here after PubChem BioAssay (EPA / NIEHS).

SMILES strings stand for the structures. Several values for one entry are separate records, joined by “and”; a condition that tells them apart may be missing. Identical values can stand only once. Where a structure was tested more than once in an assay, its records may differ in their call. Activity calls are given as the source filed them. The calls were made as follows: active = hit-call score of the fitted dose curve at least 0.9, where 1 is the maximum; inactive = score below 0.9.

Test [1] in a line: ATG_AP_1_CIS: Attagene CIS-FACTORIAL HepG2 Assay for human Activator Protein 1 (AP-1) (AID 2282931). The following applies: HepG2 Attagene cis-factorial AP-1 reporter mRNA; actives raise or lower the signal. The essentials: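 Reporter transcripts were measured 24 h after dosing by RT-PCR and capillary electrophoresis of fluorescent fragments. Cells: HepG2 carrying transfected cis-regulated reporter constructs reading endogenous factor activity. Gain or loss fitted against DMSO.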

A short description of test [2]: ATG_AP_2_CIS: Attagene CIS-FACTORIAL HepG2 Assay for human Activator Protein 2 (AP-2) (AID 2282932). The note with it: HepG2 AP-2 cis-reporter, Attagene transcription factor profiling; actives raise or lower the signal. The essentials:
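Bidirectional curve fitting against DMSO was applied to reporter mRNA signals from HepG2 cells 24 h after dosing. Cis-promoter reporter units, transiently transfected, were read by RT-PCR plus capillary electrophoresis.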

Test [3] in a line: ATG_BRE_CIS: Attagene CIS-FACTORIAL HepG2 Assay for human Bone Morphogenetic Protein (BMP) Response Element (BRE) (AID 2282933). The note with it: HepG2 BMP response element reporter, Attagene transcription factor profiling; actives raise or lower the signal. The essentials:
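Read-out: reporter mRNA induction quantified by RT-PCR and capillary electrophoresis after 24 h chemical exposure of transfected HepG2 cells. Endogenous factor activity on the BMP response element; gain or loss fitted against DMSO baseline.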

In test [4] the target is Retinoic acid receptor alpha (Homo sapiens) (UniProt P10276). Briefly: ATG_DR5_RAR_CIS: Attagene CIS-FACTORIAL HepG2 Assay for human Retinoic Acid Receptor Alpha (RARE), DR5 submotif (AID 2282934). The following applies: HepG2 Attagene cis-factorial RARE DR5 reporter, mRNA; actives raise or lower the signal. The essentials:
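HepG2 cells transiently transfected with multiplexed reporter units under cis (DR5 RARE) promoters, so endogenous transcription factor activity is measured. After 24 h compound exposure, reporter mRNA is quantified by RT-PCR with fluorescent labelling and capillary electrophoresis; bidirectional fitting versus DMSO.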

Test [5] deals with Transcription factor E2F1 (Homo sapiens) (UniProt Q01094). Briefly: ATG_E2F_CIS: Attagene CIS-FACTORIAL HepG2 Assay for human E2F Transcription Factor 1 (AID 2282935). The following applies: HepG2 Attagene cis-reporter, E2F reporter RNA transcripts; actives raise or lower the signal. The essentials: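 Multiplexed cis-reporter assay: HepG2, transient transfection, 24 h dosing, mRNA quantitation by labeled RT-PCR and CE.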
Transcription factor E2F1 (Homo sapiens), sequence (Q01094 whole entry, looked up): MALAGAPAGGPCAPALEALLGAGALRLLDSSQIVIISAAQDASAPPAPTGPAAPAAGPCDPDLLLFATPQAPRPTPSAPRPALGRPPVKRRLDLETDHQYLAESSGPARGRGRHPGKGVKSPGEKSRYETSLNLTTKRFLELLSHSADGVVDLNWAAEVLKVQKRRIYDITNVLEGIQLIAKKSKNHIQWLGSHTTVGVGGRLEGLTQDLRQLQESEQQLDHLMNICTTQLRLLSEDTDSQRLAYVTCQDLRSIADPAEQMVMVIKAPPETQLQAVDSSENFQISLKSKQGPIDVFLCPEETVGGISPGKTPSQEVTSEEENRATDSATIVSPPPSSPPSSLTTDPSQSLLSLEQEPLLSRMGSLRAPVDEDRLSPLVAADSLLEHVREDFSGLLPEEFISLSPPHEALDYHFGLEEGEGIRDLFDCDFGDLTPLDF

The nature of test [6]: ATG_E_Box_CIS: Attagene CIS-FACTORIAL HepG2 Assay for human Enhancer Box (E-box) (AID 2282936). The following applies: HepG2 E-box cis-reporter transcription, actives raise or lower the signal. The essentials:
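Multiplexed CIS reporter system in transiently transfected HepG2 cells measures native transcription factor activity. Reporter RNA after 24 h exposure is profiled by RT-PCR-capillary electrophoresis.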

A short description of test [7]: ATG_M_61_CIS: Attagene CIS-FACTORIAL HepG2 Assay for M61 Transcription Factor (Internal Marker) (AID 2282937). The following applies: HepG2 Attagene CIS-FACTORIAL M61 internal marker reporter; actives raise or lower the signal. The essentials:
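Readout: fluorescent reporter mRNA fragments resolved by capillary electrophoresis after RT-PCR. Transiently transfected human HepG2 cells carried MRTU constructs reporting endogenous TF activity; 24 h chemical exposure; gain or loss of signal fitted relative to DMSO.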

A short description of test [8]: ATG_EGR_CIS: Attagene CIS-FACTORIAL HepG2 Assay for human Early Growth Response 1 (EGR1) (AID 2282938). The note with it: HepG2 Attagene CIS-FACTORIAL EGR reporter mRNA; actives raise or lower the signal. The essentials:
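Read-out: fluorescent reporter-mRNA fragments resolved by capillary electrophoresis after RT-PCR, 24 h post-dose in transiently transfected HepG2. Endogenous transcription-factor activity reported via cis-element-regulated reporter units; gain or loss fitted relative to DMSO.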

A short description of test [9]: ATG_M_19_CIS: Attagene CIS-FACTORIAL HepG2 Assay for M19 Transcription Factor (Internal Marker) (AID 2282939). The following applies: HepG2 Attagene CIS-FACTORIAL M19 internal marker reporter; actives raise or lower the signal. The essentials:
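Readout: fluorescent reporter-transcript fragments by capillary electrophoresis after RT-PCR. Human HepG2 liver cells carried transfected MRTU constructs reporting endogenous transcription-factor activity; exposure 24 h. Gain or loss of signal fitted relative to DMSO.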

The target of test [10] is Aryl hydrocarbon receptor (Homo sapiens) (UniProt P35869). Briefly: ATG_Ahr_CIS: Attagene CIS-FACTORIAL HepG2 Assay for human Aryl Hydrocarbon Receptor (Ahr) (AID 2282930). The note with it: HepG2 AhR cis-factorial reporter transcription; actives raise or lower the signal. The essentials: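 HepG2 cells transiently transfected with cis-element-driven multiplexed reporter transcription units; endogenous transcription factor activity measured as reporter mRNA 24 h after dosing. RT-PCR, 6-FAM labelling, HpaI digestion, capillary electrophoresis; bidirectional fitting versus DMSO baseline.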
Aryl hydrocarbon receptor (Homo sapiens), sequence (P35869 whole entry, looked up): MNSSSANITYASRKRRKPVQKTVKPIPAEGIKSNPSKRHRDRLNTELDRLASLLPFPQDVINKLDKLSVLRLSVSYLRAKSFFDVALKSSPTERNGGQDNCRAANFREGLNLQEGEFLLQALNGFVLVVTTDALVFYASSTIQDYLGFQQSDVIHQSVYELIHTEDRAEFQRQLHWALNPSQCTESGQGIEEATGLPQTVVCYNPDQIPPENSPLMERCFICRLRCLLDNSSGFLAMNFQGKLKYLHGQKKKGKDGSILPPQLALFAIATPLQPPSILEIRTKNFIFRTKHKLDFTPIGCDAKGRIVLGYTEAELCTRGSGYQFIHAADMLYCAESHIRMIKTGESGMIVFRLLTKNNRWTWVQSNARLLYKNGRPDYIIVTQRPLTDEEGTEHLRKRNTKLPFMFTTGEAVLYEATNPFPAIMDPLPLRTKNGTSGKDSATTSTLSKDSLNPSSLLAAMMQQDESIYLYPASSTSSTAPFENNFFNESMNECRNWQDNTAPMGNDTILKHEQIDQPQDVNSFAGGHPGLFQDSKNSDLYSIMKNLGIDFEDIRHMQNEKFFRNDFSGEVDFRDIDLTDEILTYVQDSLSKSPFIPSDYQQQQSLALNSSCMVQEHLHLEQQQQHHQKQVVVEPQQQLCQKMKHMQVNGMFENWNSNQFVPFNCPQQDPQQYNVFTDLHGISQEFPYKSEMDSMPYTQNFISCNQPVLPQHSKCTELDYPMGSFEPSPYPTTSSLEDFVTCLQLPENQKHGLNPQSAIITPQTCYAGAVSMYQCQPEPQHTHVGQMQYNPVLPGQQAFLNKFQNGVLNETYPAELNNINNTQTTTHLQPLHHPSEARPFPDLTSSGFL

Retinoic acid receptor alpha (Homo sapiens), sequence (P10276 whole entry, looked up): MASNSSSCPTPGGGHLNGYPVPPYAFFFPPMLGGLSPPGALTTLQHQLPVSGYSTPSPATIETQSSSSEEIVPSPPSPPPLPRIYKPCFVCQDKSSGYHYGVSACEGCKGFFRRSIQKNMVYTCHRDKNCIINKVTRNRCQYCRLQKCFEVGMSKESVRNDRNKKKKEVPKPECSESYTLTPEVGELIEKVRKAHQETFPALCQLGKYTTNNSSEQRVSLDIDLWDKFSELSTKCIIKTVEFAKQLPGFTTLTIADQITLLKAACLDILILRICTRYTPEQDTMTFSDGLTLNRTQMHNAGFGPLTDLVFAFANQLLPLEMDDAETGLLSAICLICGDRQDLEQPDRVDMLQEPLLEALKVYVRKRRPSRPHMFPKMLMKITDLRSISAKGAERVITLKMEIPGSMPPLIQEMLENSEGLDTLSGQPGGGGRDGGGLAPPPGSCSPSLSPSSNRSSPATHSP

As a reminder, the AC50 is the concentration at which the activity in the assay is half-maximal. As to `CCCCCCCCC(=O)NCc1ccc(O)c(OC)c1`, the molecule was called inactive in test [1], in test [2], in [4], in test [5], in [6] and in [7]. The result in test [8] and in [9] was inactive. In test [3], the AC50 was 171 µM (active).
With `CNC(=O)O/N=C/C(C)(C)S(C)=O` (stereo not drawn), in test [1], the AC50 is 73 µM (active). Besides, the call in test [3], in [4], in [5], in test [6], in test [7] and in test [9] was inactive.
`O=C(CCl)CCl`: the molecule was called inactive in [10], in [1], in test [3], in test [5], in test [7] and in [9]. For the same molecule, the AC50 in test [6] is 30.1 µM (active); in test [8] it was 48.8 µM (active).
As to `O=C(NCO)NCO`, the outcome in [10], in test [1], in test [3], in test [5], in test [6] and in test [7] was inactive. The molecule was classed as inactive in [8] and in test [9].
As for `OCc1ccco1`, the outcome in test [10], in test [1], in test [3], in [5], in [6] and in test [7] was inactive. In addition, the molecule was classed as inactive in [9].
Consider `COC[C@H](C)N(C(=O)CCl)c1c(C)csc1C`, for which the call in test [10], in test [1], in test [3], in test [5], in test [6] and in [7] was inactive. In addition, the result in [8] and in [9] was inactive.
`CC(=[OH+])/C=C(/C)[O-].CC(=[OH+])/C=C(/C)[O-].CC(=[OH+])/C=C(/C)[O-].[Al]`: the result in [10], in [1], in test [3], in [5], in test [6] and in [7] was inactive. For the same molecule, the molecule was called inactive in test [9].
On to `C[C@@H]1C[C@@H]([C@H](O)CC2CC(=O)NC(=O)C2)C(=O)[C@@H](C)C1`, for which the AC50 was 24.1 µM (active) and 11.9 µM (active) in test [1]; 16.6 µM (active) and 5.79 µM (active) and 22.8 µM (active) in test [3]; 573 nM (active) and 632 nM (active) in test [5]. In addition, the outcome in test [1], in [3], in test [5], in [7], in test [8] and in test [9] was inactive.
Turning to `ClC1=C(Cl)[C@]2(Cl)[C@@H]3[C@@H](Cl)[C@@H](Cl)C[C@@H]3[C@@]1(Cl)C2(Cl)Cl`, the call in test [1], in test [2], in test [3], in test [5], in test [6] and in [7] was inactive. The molecule was called inactive in [8] and in test [9].
In the case of `CC(C)(C)CC(C)(C)c1ccc(O)cc1`, the AC50 was 19.4 µM (active) in test [1] and 8.06 µM (active) in test [6]. For the same molecule, the molecule was called inactive in [1], in test [2], in test [3], in test [5], in test [6] and in [7]. For the same molecule, the molecule was classed as inactive in test [9].
Turning to `CCCCCCCCCl`, the call in [10], in test [1], in test [3], in test [5], in test [6] and in test [7] was inactive. Further, the molecule was called inactive in test [8] and in test [9].
Consider `CCOP(=S)(OCC)Oc1nc(Cl)c(Cl)cc1Cl`, for which the AC50 is 2.35 µM (active) in test [10], 46.2 µM (active) in test [1], 65.5 µM (active) in test [3] and 48.6 µM (active) in [5]. Besides, the result in [6], in test [7], in test [8] and in [9] was inactive.
For the molecule `CC(=O)OC(c1ccccc1)C(Cl)(Cl)Cl` (stereo not drawn), the molecule was classed as inactive in [1], in test [2], in test [3], in test [5], in test [6] and in test [7]. Besides, the outcome in test [8] and in test [9] was inactive.
With `C=CCc1ccc(OC)cc1`, the molecule was classed as inactive in test [10], in test [1], in [3], in test [5], in [6] and in test [7]. Besides, in test [9], the molecule was called inactive.
For the molecule `O=[N+]([O-])c1ccc2c3c(cccc13)CC2`, the outcome in [1], in test [2], in test [3], in test [5], in test [6] and in [7] was inactive. Further, the molecule was classed as inactive in test [8] and in [9].
Take `Nc1ncc([N+](=O)[O-])s1`: the AC50 in test [10] was 62 µM (active). Besides, the call in test [1], in test [3], in test [4], in [5], in test [6] and in test [7] was inactive. The call in test [9] was inactive.
Turning to `O=C(O)C(Cl)(Cl)Cl`, the result in test [1], in [2], in test [3], in test [5], in [6] and in test [7] was inactive. For the same molecule, the molecule was called inactive in test [8] and in test [9].
Take `CC(C)c1cccc(C(C)C)c1O`: the call in test [10], in [1], in [3], in test [5], in test [6] and in [7] was inactive. For the same molecule, the molecule was called inactive in test [8] and in test [9].
